What follows are sequences tested on VDR:RXRa (NR concentration 270 nM, RXRa partner concentration 90 nM) (assay: PBM binding z-score (relative to random genomic background probes); higher = stronger binding; sequences stand for … in GC…GCGATTGACAGCGTAGAATGAAGG).
Method: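 Protein-binding microarray (Agilent 4x180K custom design, double-stranded 60-nt probes: 5' GC cap, 34-nt variable region, 24-nt constant primer region; full probe sequence given). Purified or IVT nuclear receptor:RXRα heterodimers (3:1 NR:RXRα, mostly 270:90 nM) or homodimers were incubated for 1 h in PBS with 2% milk and no ligand, then detected with Alexa488 antibodies. Fluorescence from o1-orientation probes (~5 replicates averaged) was converted to z-scores against 500 random hg19 background probes. Variable regions are seed direct-repeat (DR0–DR5) sites, all their single-nucleotide variants and half-site ablations.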

| Sequence | PBM binding z-score |
| --- | --- |
| CCTGATAGGTCATGGTCAGCTAATCTACAGTATG | 2.95 |
| TAGCCTAGGGCAGATCGGGCCAGTATACGCTATA | -0.562 |
| TCGTGTAGATCAAGCAGGTTAAGAAAGCCTGAGT | 0.56 |
| CCTTACGGGTCACTGACAGGTTCTAGCATTTGGA | 3.36 |
| CGTCGAAGGTCAGAGAGGTCAGTGAATGCCGAGT | 7.5 |
| AATACAGGGTCACTAGGCAAGAGTAGGTACGAAT | 3.97 |
| GCTTGTAGATGAAGGTTAAGAAAGACTAAGCTAA | -0.396 |
| TTAGACAGGTGAAGGTAACTCAGGTACGCAGTCG | 0.618 |
| TCATATAGGTAAACAGGTGAAAGTACGTAAGTTA | 1.48 |
| CCGAGTAGGTTATGGGGCATTCTGGCAACGGTGA | -0.0151 |
| TCATATAGGAAAAAGGTGAAAGTCGGTGTGGTAA | 1.21 |
| CCGACTGGGGCATAAGGTTACCATAAGCCAGCCC | -0.0909 |
| CGTCCAGGGTCAAGGTCAGTGAAAGAGACTCGAA | 4.79 |
| TGATATAGGTAAATGCTAGGTGAAAGTCCGATCT | 0.142 |
| TGTCAAAGTTCAAAGGTAACGTATGTATCCACAC | 5.14 |
| GTACCAAGGTGAACAGGTCGTTGATGAGTAGGCG | 1.15 |
| AGTCAAAGTTCATCTAGGTAAAGTAAGATATGCT | 4.84 |
| ATATGTAGGTTAGCTGGGGTCATGCAGACTAGGC | 5.85 |
| TCATATAGGTAAAGAGGTGAAAGTCCGTAAGTTA | 1.45 |
| GTACCAAGGAGAATAGGTCGTTGATGAGTAGGCG | 0.0366 |

| Sequence | PBM binding z-score |
| --- | --- |
| GGAACGACGGCATTCGAGTTGATAGCATGGCGAT | -0.42 |
| TCTTGTAGATCAAGCAGGTTACGAAAGCCTGAGT | 0.633 |
| CCTTACGGGTCACTCCAGGTTAGAGCATCGGAGT | 3.65 |
| GCATATAGGTAATACAAGGTGAAAGCCCGATTGT | 0.178 |
| GTACCAACGTGAATAGGTCGTTGATGAGTAGGCG | -0.204 |
| CTAACAAGGTGAACAAGGTCGTTGATTACTATTC | 6.27 |
| TCCAGTTGGTCACGGAGGTCACACACGACGGGTA | 5.75 |
| TGTAAAAGTTCAAAGGTAACGTAAGTATCCACAC | 4.65 |
| AATACCGGGTCACTAGGCCAGAGTAGGTACGAAT | 3.03 |
| TCATATAGGTAAAAGGTGAAAGTTGGTGTGGTAA | 1.88 |
| CCGCGTAGGTTATGGGGCATTCAGGCAACGGTGA | -0.207 |
| GCTAGCAGGCCATTTGGGTCACGCAATGACGGGC | 1.61 |
| CGTCCAAGGTCAATGCTAGGTCATTGAAAGCATT | 5.84 |
| GATACAGGGTCAGCTAGGGGCCAGAGTATGGAAA | 3.31 |
| TCTGCTAGGTCAGTTGGTCAGCAAACGAGCTGCC | 0.276 |
| CCTAGTTGGTCAAGGTGACACACGCTATAGGTAC | 0.694 |
| ACAGACAGGTGAGTGATGGTAACTCAGCTGGACG | -0.122 |
| TCATATAGGTAAATGCGAGGTGAAAGTCCGATCT | 1.32 |
| TCTGCTAGGTCAACGATGGTCAGATAATCTGCTA | 1.78 |
| TAGCCTAGGTCATTGAGGGGCCAGTATAGAAAGC | 3.07 |

— the supplement of paper PMC6555819
